Structures are written as SMILES. The campaign covered roughly 360,000 compounds. About 800 (0.22%) were called active. Many of the other results were omitted from the sample, so actives are more common in it than they were. Values without a mark were called inactive.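 Rule for the calls: active = activation of at least 8% versus controls, or a plate z-score of at least 8; inactive = the rest.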

Activation data for 25 compounds are collected here from PubChem BioAssay AID624168 (Sanford-Burnham Center for Chemical Genomics, 2012).

The assay can be described thus: compounds raising alpha-dystroglycan glycosylation – uHTS, Pro5-aDG cells, AlphaScreen, primary screen (AID 624168).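 Note: Pro5 are CHO cells carrying HIG-tagged alpha-DG that lacks glycosylation.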 The conditions noted are these: alpha-DG glycosylation AlphaScreen (IIH6), at 10 µM, active compounds read high, 0% Pro5, 100% B10-LARGE cell signal. For orientation: In Alpha technology, singlet oxygen from a donor bead excites a nearby acceptor bead.
Consider `COc1cc(C(C)=O)ccc1OC(=O)CN1C(=O)c2ccccc2C1=O`, for which the activation is -0.1%.

As to `COc1ccccc1OCCn1c(SCC(N)=O)nc2ccccc21`, the activation was 0%.

`O=C(Nc1nncs1)c1cccc(S(=O)(=O)N2CCCCC2)c1`: the activation was -0.2%.

In the case of `CC(C)(C)OC(=O)N1CCC(C(=O)NNC(=O)c2ccc(Cl)cc2Cl)CC1`, the activation was 0.1%.

Turning to `O=C(NCc1ccc(F)cc1)C1CCN(C(=O)Nc2ccc(F)cc2)CC1`, the activation was -0.1%.

Turning to `O=C(NC(c1ccc(Cl)cc1)c1cnccn1)C1CCN(Cc2ccc(Cl)cc2)CC1` (stereo not given), the activation is 0.1%.

Take `Cc1nnc(NC(=O)CCC(=O)N2CCC(C)CC2)s1`: the activation was -0.2%.

With `Cc1ccc(OCC(O)CN2CCN(CC(O)COc3ccc(C)cc3Cl)CC2)c(Cl)c1` (stereo not given), the activation was 3.9% (active).

Turning to `N#Cc1cnn2cc(CCN3CCOCC3)c(-c3ccc(F)cc3)nc12`, the activation was -0.1%.

In the case of `Cc1ccc(N2C(=O)SC(N(CC(=O)O)c3ccc(C)cc3)C2=O)cc1` (stereo not given), the activation is 1.3%.

For the compound `Cc1c(C(=O)N(C)CCc2cnn(C)c2)oc2c(F)cccc12`, the activation is 0.2%.

For `COc1ccc(CCCNC(=O)C2Cc3c(-c4cccc(C(N)=O)c4)ccnc3O2)cc1` (stereo not given), the activation is 0.1%.

For the compound `Cc1cccc(C)c1NC(=O)N1CC=C(n2c(=O)[nH]c3ccccc32)CC1`, the activation is 0.1%.

As for `O=C(/C(=N\O)n1cncn1)c1ccc(Br)cc1Br`, the activation was 0.2%.

Turning to `Cc1ccc(C(=O)C(=S)N2CCOCC2)cc1`, the activation was 0%.

On to `CNC(=O)COc1ccc(S(=O)(=O)Nc2ccccc2)cc1`, for which the activation is 0.1%.

In the case of `CCOc1ccc(C(=O)Nc2c3c(nn2-c2ccccc2)CS(=O)(=O)C3)cc1`, the activation is 0.3%.

Regarding `COc1ccccc1N1CCN(C(=O)c2cc(-c3ccc(Br)cc3)on2)CC1`, the activation is 9.8% (active).

Take `CC(C)c1cccc(C(C)C)c1Nc1cn[nH]c1`: the activation is 0.6%.

Regarding `O=C(c1cccnc1)N(c1cc2sc(=O)oc2c2ccccc12)S(=O)(=O)c1ccccc1`, the activation was 8.9% (active).

With `Cc1ccc(NS(=O)(=O)c2c(C)[nH]c(C)c2C(=O)N2CCCCC2)c(C)c1`, the activation was -0.1%.

With `CN(C)C(=S)Nc1ccc(Br)cc1Cl`, the activation was 0.1%.

On to `COc1ccc(-c2oc(/N=C/N3CCCC3)c(C#N)c2-c2ccc(OC)cc2)cc1`, for which the activation was 0.1%.

For `O=C(O)c1ccccc1-c1cccc2nncn12`, the activation is 0.1%.

For `COCCN(C(=O)C(C)C)c1nnc(-c2ccc(C(C)(C)C)cc2)s1`, the activation was 0.5%.
